This note sets out measurements from article PMC5540273 (PLoS ONE, 2017).

Read-outs that look alike come from different tables or passages of the source.

In one assay the test system is T1, GRK3.
T1 construct: gene ADRBK2
As to conditions: concentration: 1 μM, replicates: in singlicate; n = 1.

A further assay concerns GRK4. Particulars: concentration: 1 μM, replicates: in singlicate; n = 1.
The subject of another assay is GRK7. As to conditions: concentration: 1 μM, replicates: in singlicate; n = 1.
For a further assay, the system named is GSK3A. As to conditions: concentration: 1 μM, replicates: in singlicate; n = 1.
The next assay has as its system GSK3B. As to conditions: n = 1.
In a further assay the test system is T2, HASPIN.
T2 construct: gene GSG2
As to conditions: concentration: 1 μM, replicates: in singlicate; n = 1.

The next assay concerns HCK. As to conditions: concentration: 1 μM, replicates: in singlicate; n = 1.
The subject of a further assay is HIPK1. As to conditions: concentration: 1 μM, replicates: in singlicate; n = 1.
A further assay relates to HIPK2. As to conditions: concentration: 1 μM, replicates: in singlicate; n = 1.
The subject of the next assay is HIPK3. As to conditions: concentration: 1 μM, replicates: in singlicate; n = 1.
The subject of another assay is HIPK4. Particulars: concentration: 1 μM, replicates: in singlicate; n = 1.
The test system of the next assay is HPK1. As to conditions: concentration: 1 μM, replicates: in singlicate; n = 1.
A further assay has as its system HUNK. Particulars: concentration: 1 μM, replicates: in singlicate; n = 1.
Another assay has as its system ICK. Particulars: concentration: 1 μM, replicates: in singlicate; n = 1.
Another assay concerns IGF1R. Particulars: concentration: 1 μM, replicates: in singlicate; n = 1.
A further assay deals with T3, IKK-alpha.
T3 construct: gene CHUK
Particulars: concentration: 1 μM, replicates: in singlicate; n = 1.

A further assay has as its system T4, IKK-beta.
T4 construct: gene IKBKB
As to conditions: concentration: 1 μM, replicates: in singlicate; n = 1.

For the next assay, the system named is T5, IKK-epsilon.
T5 construct: gene IKBKE
Particulars: concentration: 1 μM, replicates: in singlicate; n = 1.

The subject of a further assay is INSRR. Particulars: concentration: 1 μM, replicates: in singlicate; n = 1.
Another assay concerns INSR. As to conditions: concentration: 1 μM, replicates: in singlicate; n = 1.
The mark [1] stands for this setting: concentration: 1 μM, replicates: in singlicate.
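Also: KINOMEscan kinase panel screen.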

With `O=C1NC(=O)C(c2ccc(Cl)cc2)=C1Nc1ccc(O)cc1` [SB-340867], the “%Inh” value is reported as 0% in the assay on GRK3; 0% in the assay on GRK4; 0% in the assay with GRK7; 29% in the assay on GSK3A; 0% with GSK3B (1 µM); 9% in the assay with HASPIN. For the same compound, the “%Inh” value was found to be 0% in the assay on HCK; 0% in the assay with HIPK1; 0% with HIPK2; 0% in the assay on HIPK3; 0% in the assay on HIPK4; 35% in the assay with HPK1. The “%Inh” value in the assay with HUNK, with ICK, in the assay with IGF1R, in the assay on IKK-alpha, in the assay on IKK-beta and in the assay on IKK-epsilon was 0% throughout. In addition, the “%Inh” value in the assay with INSRR and in the assay on INSR was 0% throughout.

With `Cc1nccc(-c2c(-c3ccc(F)cc3)ncn2CCCN2CCOCC2)n1.Cl` [SB-282975], the “%Inh” value in the assay with GRK3 is on record as 34%; with GRK4, 0%; in the assay with GRK7, 23%; with GSK3A it was 23%; in the assay on GSK3B (setting [1]) it was 17%; with HASPIN, 23%. The “%Inh” value in the assay on HCK is given as 8%; with HIPK1, 0%; in the assay on HIPK2, 0%; in the assay on HIPK3 it was 14%; in the assay on HIPK4, 50%; in the assay on HPK1, 3%. For the same compound, the “%Inh” value in the assay on HUNK came out at 16%; with ICK it was 39%; in the assay on IGF1R it was 3%; with IKK-alpha, 14%; in the assay with IKK-beta it was 12%; in the assay on IKK-epsilon, 0%. Moreover, the “%Inh” value in the assay on INSRR is recorded as 11%; in the assay on INSR it was 3%.

With `COc1ccc(Nc2nccc(N3CCC(NC(=O)c4cc5ccccc5s4)C3)n2)cc1` (stereo not shown) [GSK1379738], the “%Inh” value with GRK3 amounted to 0%; in the assay with GRK4, 0%; with GRK7, 0%; in the assay on GSK3A, 11%; in the assay with GSK3B (setting [1]), 14%; in the assay on HASPIN, 24%. Besides, the “%Inh” value in the assay on HCK worked out at 0%; in the assay with HIPK1 it was 0%; with HIPK2, 0%; in the assay with HIPK3, 7%; with HIPK4, 0%; in the assay on HPK1 it was 48%. The “%Inh” value is reported as 0% in the assay with HUNK; 10% with ICK; 0% with IGF1R; 21% with IKK-alpha; 25% in the assay on IKK-beta; 28% in the assay with IKK-epsilon. Moreover, the “%Inh” value in the assay on INSRR is on record as 0%; with INSR, 5%.

As to `Fc1ccc(-c2nc[nH]c2-c2ccncc2)cc1` [SB-217360], the “%Inh” value in the assay with GRK3 was 11%; in the assay with GRK4, 19%; with GRK7 it was 0%; in the assay on GSK3A, 0%; in the assay with GSK3B (setting [1]) it was 13%; in the assay with HASPIN it was 57%. Moreover, the “%Inh” value in the assay on HCK turned out to be 20%; in the assay with HIPK1 it was 34%; in the assay on HIPK2 it was 10%; with HIPK3, 7%; with HIPK4, 0%; with HPK1 it was 0%. Besides, the “%Inh” value in the assay with HUNK came out at 55%; with ICK it was 0%; in the assay with IGF1R it was 3%; in the assay with IKK-alpha, 9%; in the assay on IKK-beta, 0%; with IKK-epsilon, 0%. Moreover, the entries for the “%Inh” value with INSRR and in the assay on INSR were 0% and 24%, respectively.

In the case of `Cc1ccc(NC(=O)Nc2ccc(Cl)c(C(F)(F)F)c2)cc1-c1ccc(C(=O)Nc2ccncc2)cc1` [GSK1398470], the “%Inh” value in the assay with GRK3 is listed as 0%; with GRK4, 10%; with GRK7 it was 0%; in the assay on GSK3A it was 21%; in the assay with GSK3B (setting [1]), 10%; in the assay on HASPIN it was 10%. Also, the “%Inh” value in the assay on HCK came to 0%; in the assay on HIPK1, 0%; with HIPK2, 0%; in the assay with HIPK3, 0%; with HIPK4 it was 8%; in the assay with HPK1, 56%. For the same compound, the “%Inh” value with HUNK came out at 9%; in the assay on ICK it was 4%; with IGF1R, 26%; with IKK-alpha it was 0%; with IKK-beta, 0%; in the assay with IKK-epsilon it was 29%. In addition, the entries for the “%Inh” value in the assay on INSRR and in the assay on INSR were 5% and 23%, respectively.

`COc1cccc(NC(=O)Nc2ccc(C)c(-c3ccc(C(=O)Nc4ccncc4)cc3)c2)c1` [GSK1398474]: the “%Inh” value in the assay with GRK3 came to 0%; with GRK4, 3%; in the assay with GRK7, 0%; with GSK3A, 10%; with GSK3B (setting [1]), 13%; in the assay on HASPIN, 0%. For the same compound, the “%Inh” value is recorded as 0% in the assay with HCK; 0% with HIPK1; 0% in the assay with HIPK2; 20% with HIPK3; 27% with HIPK4; 78% in the assay with HPK1. The “%Inh” value with HUNK was determined as 2%; in the assay with ICK, 17%; with IGF1R, 12%; with IKK-alpha, 0%; with IKK-beta, 84%; in the assay with IKK-epsilon it was 22%. The “%Inh” value in the assay with INSRR and with INSR was 0% in each case.

Consider `COC(=O)C(Cc1ccccc1)NC(=O)NC1CCN(c2ccnc(Nc3ccc(F)cc3)n2)C1` (stereo not shown) [GSK1379714], for which the “%Inh” value is listed as 58% with GRK3; 1% with GRK4; 0% with GRK7; 13% in the assay with GSK3A; 6% with GSK3B (setting [1]); 24% in the assay on HASPIN. The “%Inh” value in the assay on HCK is listed as 4%; in the assay on HIPK1, 0%; in the assay with HIPK2 it was 0%; in the assay with HIPK3 it was 0%; in the assay with HIPK4, 0%; with HPK1, 51%. Further, the “%Inh” value in the assay with HUNK came out at 0%; in the assay on ICK it was 0%; in the assay on IGF1R, 8%; with IKK-alpha, 0%; in the assay on IKK-beta it was 0%; in the assay with IKK-epsilon, 34%. The “%Inh” value in the assay on INSRR was determined as 0%; with INSR, 1%.

With `COc1nccc(-c2c(-c3ccc(F)cc3)ncn2CCCN2CCOCC2)n1` [SB-282852], the “%Inh” value in the assay with GRK3 is 14%; with GRK4 it was 23%; with GRK7 it was 37%; in the assay with GSK3A it was 17%; in the assay on GSK3B (setting [1]), 10%; with HASPIN, 0%. Also, the “%Inh” value came out at 0% in the assay with HCK; 46% in the assay with HIPK1; 76% in the assay with HIPK2; 0% in the assay on HIPK3; 0% in the assay on HIPK4; 21% with HPK1. For the same compound, the “%Inh” value turned out to be 0% in the assay on HUNK; 16% with ICK; 0% in the assay with IGF1R; 26% with IKK-alpha; 21% in the assay with IKK-beta; 8% in the assay on IKK-epsilon. For the same compound, the “%Inh” value with INSRR and with INSR was 0% in each case.
